Screens: PubChem, National Center for Advancing Translational Sciences (NCATS)
EPAC2 agonist – agonists of human EPAC2 (RAPGEF4). EPAC2 activation, biochemical qHTS; response scale: 100% = 6.5 mM cAMP response. hit rate 0.079% among 360,000. Q8WZA2. Potency, µM (doses to about 154 µM), inactives show at the top dose activation, actives largely listed as activators. AID 720711; further: nearly all actives have a fitted effect of over 50% in size
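In this primary screen, activation is scored as increased exchange of BODIPY-GDP from Rap1B by 100 nM EPAC2, with 50 uM GDP as competitor. Signal is normalized to the 6.5 mM cAMP agonist control.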
EPAC2 antagonist – antagonists of human EPAC2 | EPAC2 GEF exchange of Rap1B-BODIPY-GDP, fluorescence | Potency, µM (highest dose often 114 µM), for inactives: at the top dose activity, negative = inhibition, usual class: inhibitors | hit rate 0.18% among 360,000; further: on the % scale 0 is the no-effect control and ±100 the full control effect; nearly all actives have a fitted effect of over 45% in size
EPAC1 antagonist – EPAC1 (human) antagonism | AID 720709 | O95398 | hit rate 0.14% among 360,000 | EPAC1 GEF assay, Rap1b-BODIPY-GDP exchange fluorescence | Potency, µM (top dose mostly 115 µM), without a hit: top-dose activity change, negative = inhibition, usual class: inhibitors;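 further: plate controls were vehicle for no effect and positive control for full effect; nearly all actives have a fitted effect of over 50% in size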
B2AR arrestin – recruits beta-arrestin to the human beta2-adrenergic receptor | P07550 | beta-arrestin recruitment to beta2AR, cell-based reporter | Potency, µM (titrated, usually from 46.1 µM), for the others: at the highest dose activation, usual class: activators | hit rate 0.02% among 330,000 | AID 492947;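 further: 0% = DMSO controls and full agonism = EC100 isoproterenol or metaproterenol; nearly all actives have a fitted effect of over 65% in size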
EPAC1 agonist – EPAC1 (human) agonism; O95398; EPAC1 agonist qHTS, biochemical assay; response scale: 100% = response to 6.5 mM cAMP; Potency, µM (top dose mostly 154 µM), without a hit: at the top dose activation, actives largely listed as activators; hit rate 0.073% among 360,000; further: nearly all actives have a fitted effect of over 60% in size
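Normalized to 6.5 mM cAMP, activity reflects EPAC1-catalysed release of BODIPY-GDP from Rap1B, followed kinetically over 30 min at 480 nm excitation, 540 nm emission. Reaction contained 100 nM EPAC1, 250 nM Rap1B-BODIPY-GDP, 50 uM GDP.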
An asterisk follows results filed as active; i = inactive; ? = inconclusive; . = no result given. A selection: hits, their analogues and other compounds. The true share with any hit is near 0.4%. The call rests on the fitted dose curve; in most records, active means well fitted curve in the direction sought with a large enough effect; inconclusive means small, poorly fitted or top-dose-only effect, or another doubt; inactive means no such curve, though single readings can be large; an effect the other way counts as inactive or inconclusive. Potency means the concentration at half of the fitted maximal effect.

SMILES	EPAC2 agonist	EPAC2 antagonist	EPAC1 antagonist	B2AR arrestin	EPAC1 agonist
O=C(Nc1ccccc1N1CCOCC1)c1cccc2c(Br)cccc12	-2.0%	14.1µM*	-10.1%	0.3%	-4.7%
CCOC(=O)[C@H](O)[C@@H](O)c1cccc([C@H](O)[C@@H](O)C(=O)OCC)c1	13.2%	-3.7%	1.6%	-0.8%	-12.9%
O=S(=O)(c1ccccc1)N1CCNCC1	-2.8%	5.1%	21.7%	.	2.7%
Oc1ccccc1/C=N/Nc1nc2ccccc2o1	10.9%	-4.5%	-22.0%	14.1µM*	-4.8%
CC(=O)c1cccc(-c2ccc3c(=O)[nH]c(Nc4ccccc4)cc3c2)c1	8.0%	4.9%	50.1µM*	.	12.6%
C=CCN1C(=O)/C(=C/c2ccc(OCC(=O)O)cc2)S/C1=N/c1nccs1	-26.4%	50.1µM*	6.3%	3.1%	-9.2%
O=c1cc(-c2ccccc2)nc2c(-c3ccccc3)c(C(F)(F)F)[nH]n12	-5.2%	17.8µM*	?	-0.5%	-5.0%
Cc1noc(C)c1Cn1c(C)c(C(=O)NCc2ccc3c(c2)OCCO3)sc1=O	-6.0%	1.0%	-16.9%	.	-4.6%
Cn1ccnc1C(O)c1ccccc1 (stereo unspecified)	12.7%	10.5%	-4.9%	-0.2%	7.1%
O=C(N/N=C/c1ccc(-c2ccc(S(=O)(=O)Nc3ncccn3)cc2)o1)c1cc2ccccc2cc1O	0.7%	-11.9%	12.6µM*	0.1%	-1.5%
CCOc1cc(/C=C(\C#N)C(=O)Nc2cccc(C(=O)O)c2)ccc1OCc1ccccc1Cl	-2.5%	-26.9%	-22.0%	0.1%	8.5%
COc1ccc(-n2cnc3scc(-c4ccc(OC)c(OC)c4)c3c2=O)cc1	10.4%	?	-23.5%	-0.6%	1.8%
C[C@@H](NC(=O)C1(c2ccccc2)CCN(C(=O)OC(C)(C)C)CC1)C(=O)N[C@@H](C(=O)O)c1ccccc1	-6.4%	?	56.2µM*	-0.1%	-22.5%
N#Cc1ccc2[nH]cc(CCO)c2c1	7.0%	-0.8%	-4.2%	0.3%	14.4%
COc1ccc2ccccc2c1C(O)c1nccn1C (stereo unspecified)	100µM*	72.0%	58.6%	0.0%	63.1µM*
CCOC(=O)C1CCCN(C(=O)c2ccc3[nH]c4c(c3c2)CC(C)CC4)C1 (stereo unspecified)	-4.3%	-16.5%	-20.6%	-0.9%	-3.0%
CCOc1ccc(NC(=O)CN2C(=O)NC(C)(c3ccc(OC(F)F)cc3)C2=O)cc1 (stereo unspecified)	-10.2%	-1.7%	-21.4%	0.4%	-12.1%
COc1ccc(S(=O)(=O)N2CCCCC2)cc1NC(=O)c1c(F)cccc1Cl	1.6%	-14.2%	56.2µM*	-0.7%	1.6%
CCc1nc2ccc(C(=O)NCCCN3CCCC3=O)cn2c1N(CCC(C)C)CCN(C)C	8.9%	20.3%	5.5%	.	10.7%
CC(=O)CCc1oc2ccccc2c1-c1ccccc1	23.2%	25.1µM*	-4.9%	-0.2%	15.7%
O=C(COc1ccccc1[N+](=O)[O-])Nc1cccc(C(=O)Nc2ccccc2C(=O)O)c1	1.6%	-8.5%	70.8µM*	-0.1%	-5.2%
CSc1ccccc1OCc1cc(C(=O)NCCc2ccco2)no1	-4.4%	9.4%	5.9%	-0.6%	-1.4%
Cc1ccc2c(CC(=O)Nc3ccc4nc(N5CCOCC5)sc4c3)coc2c1	-12.6%	13.1%	-6.7%	.	-0.2%
Cc1ccnc(NS(=O)(=O)c2ccc(NC(=O)Cc3c(F)cccc3Cl)cc2)n1	7.1%	?	-0.1%	0.0%	-3.4%
CC(C)(C)c1cc(-c2csc(Nc3ccccc3)[n+]2Cc2ccc(C(=O)O)cc2)cc(C(C)(C)C)c1O	-9.5%	-22.8%	79.4µM*	-0.4%	-0.9%
O=c1[nH]c(Nc2ccccc2)cc2cc(Br)ccc12	6.4%	-10.2%	?	.	-5.1%
COc1ccc(OC)c(-c2csc(NC(=O)COC(=O)C3CCC3)n2)c1	15.7%	-11.3%	-3.4%	-0.2%	21.7%
C=CCn1cc(/C=C/c2cc[n+](C)cc2)c2ccccc21	100µM*	123.8%	42.8%	-1.0%	?
CCN1CC=C2C(C#N)=C(N)C(C#N)(C#N)C(CCc3ccccc3)C2C1 (stereo unspecified)	50.1µM*	44.7µM*	?	0.2%	100µM*
